Compound activity (PubChem BioAssay)
ROC1-CUL1 inh: human ROC1-CUL1 E3 ligase inhibition; in vitro K48 di-Ub FRET, acceptor:donor ratio, 45 min; inhibition, % at 10 µM; 140,000 tested, 0.6% active; AID 1347404; in the data active means inhibition above about 25%
Target sequence (P62877 whole entry, looked up): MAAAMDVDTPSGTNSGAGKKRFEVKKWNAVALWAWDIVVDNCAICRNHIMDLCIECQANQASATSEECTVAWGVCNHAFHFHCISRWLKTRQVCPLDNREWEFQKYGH
Target sequence (Q13616 whole entry, looked up): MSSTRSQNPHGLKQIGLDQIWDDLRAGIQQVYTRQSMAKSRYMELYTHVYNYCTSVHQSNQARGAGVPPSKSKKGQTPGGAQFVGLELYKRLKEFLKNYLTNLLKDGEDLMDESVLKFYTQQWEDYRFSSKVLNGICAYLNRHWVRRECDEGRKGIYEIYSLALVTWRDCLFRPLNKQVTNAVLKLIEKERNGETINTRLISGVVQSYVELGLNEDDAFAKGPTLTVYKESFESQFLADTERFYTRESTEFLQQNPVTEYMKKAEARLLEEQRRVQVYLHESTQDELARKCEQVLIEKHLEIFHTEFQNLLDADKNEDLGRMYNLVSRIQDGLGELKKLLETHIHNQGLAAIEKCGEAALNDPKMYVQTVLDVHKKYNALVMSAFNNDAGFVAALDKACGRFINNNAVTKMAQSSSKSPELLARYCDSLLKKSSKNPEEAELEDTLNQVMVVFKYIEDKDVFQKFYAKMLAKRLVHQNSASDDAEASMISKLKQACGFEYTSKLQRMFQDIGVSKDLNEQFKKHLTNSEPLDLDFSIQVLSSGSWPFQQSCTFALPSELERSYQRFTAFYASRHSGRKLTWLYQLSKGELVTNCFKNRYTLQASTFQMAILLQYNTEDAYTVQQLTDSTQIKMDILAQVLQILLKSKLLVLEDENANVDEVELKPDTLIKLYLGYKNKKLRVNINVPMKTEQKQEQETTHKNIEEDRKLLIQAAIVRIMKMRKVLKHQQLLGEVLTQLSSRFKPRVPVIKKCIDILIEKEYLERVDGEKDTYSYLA
An asterisk follows results filed as active. Only a selection was taken, and hits are over-represented in it overall.

SMILES | ROC1-CUL1 inh
Cc1ncoc1C(=O)NC1CCCc2nc(-c3ccccc3)ncc21 (centres undefined) | -8
COC(=O)c1cccc2c1N[C@@H](c1ccncc1)[C@H]1CC=C[C@@H]21 | 0
C=CCOc1ccc(/C=C2\C(=O)N(CCCCl)C(=O)N(C3CCCCC3)C2=O)cc1 | 3
Cc1c(C(=O)Nc2cccc(F)c2)sc2nc(-c3cc4ccccc4oc3=O)[nH]c(=O)c12 | 5
O=C(Oc1ccc(NS(=O)(=O)c2ccccc2)cc1)c1ccc(Cl)cc1 | 13
COc1cccc(/C=C2\C(=O)NC(=S)N(c3ccccc3C)C2=O)c1OC(C)C | 31*
O=C1NC(=S)NC(=O)C1=Cc1cc(Cl)ccc1OCc1ccc(C(=O)O)cc1 | 12
COC(=O)c1cc(NC(=O)CSc2nnc(Cc3ccccc3)o2)ccc1Cl | 11
CN1C(=O)C2(C3=C(CC(C)(C)CC3=O)N(c3ccc(Cl)cc3)C(=N)C2C#N)c2ccccc21 (centres undefined) | 6
CC(C)(C)C1CCc2c(sc(NC(=O)c3ccco3)c2C(=O)O)C1 (centres undefined) | 39*
CCCCCCCC1=NN2C(=N)/C(=C/c3ccc(-c4ccc(Cl)cc4)o3)C(=O)N=C2S1 | 3
Cc1ccc(C)c(N2CCN(S(=O)(=O)c3ccc(C)c(C)c3C)CC2)c1 | 7
Cc1cccc(OCC(=O)N/N=C/c2cccn2-c2ccc([N+](=O)[O-])cc2)c1 | -3
C/C=C/c1nc(SC)c(C#N)c(=O)[nH]1 | 62*
O=C1C=C(N2CCOCC2)CCC12C(=O)Oc1ccc(O)cc12 (centres undefined) | 5
COC1(OC)C(=O)Nc2ccccc2C1=O | 3
CN1C(=O)c2ccccc2C(O)c2ccccc21 (centres undefined) | -2
O=C(O)c1cc2cc(Br)ccc2oc1=O | 10
O=C(CSc1nnc(-c2cccnc2)n1-c1ccccc1)NCCCN1CCOCC1 | 0
N#Cc1ccc(C=C2c3ccccc3-c3ccccc32)cc1 | -4
Cc1c(/C=C2\C(=N)N3N=C(C(F)(F)F)SC3=NC2=O)c2ccccc2n1Cc1ccc(F)cc1 | 4
O=C1NN(c2ccc(I)cc2)C(=O)/C1=C/c1ccc(Cl)cc1 | 59*
Nc1cc(S(=O)(=O)O)cc(C(=O)O)c1O | 12
COc1ccccc1NC(=O)C12CCC(C1)C(C)(C)C2=O (centres undefined) | 5
CCCC(C)NC(=O)COc1ccccc1 (centres undefined) | -6
SMILES | ROC1-CUL1 inh
CSc1c(C#N)c(N)nc2c(N=Nc3ccc(S(N)(=O)=O)cc3)c(N)nn12 | 84*
CC1=NN(c2ccccc2)C(=O)/C1=C/c1cc(C)n(-c2cccc(C(F)(F)F)c2)c1C | 3
CC1=C(C#N)C(=O)N(CCO)C(=O)/C1=C\c1ccc(-c2ccccc2)o1 | -12
Cc1ccc(-c2cn3c(n2)sc2cc(C(=O)NCCCN4CCCCCC4)ccc23)cc1 | 39*
COc1ccc(Br)cc1/C=C/C(=O)c1ccccc1 | -1
CCOC(=O)c1c(NC(=O)Cc2ccccc2OC)sc2c1CCC2 | 1
COc1cccc(Nc2ncnc3c2oc2ccccc23)c1 | -6
COC(=O)c1csc([N+](=O)[O-])c1SC(C)=O | 77*
O=C1C=CC2(c3ccccc3-c3ccccc32)S(=O)(=O)C1 | 61*
Cn1c(SCCc2ccccc2)nc2c(c1=O)C1(CCCC1)Cc1ccccc1-2 | -5
O=C(CCCn1cncn1)N1CCCC(N2CCN(c3ccccc3)CC2)C1 (centres undefined) | -1
COc1ccc(C2C3=C(N=c4s/c(=C/c5ccc(C(C)C)cc5)c(=O)n42)c2ccccc2CC3)cc1 (centres undefined) | 3
COC(=O)c1cc(Br)ccc1Cl | 4
CC(C)OC(=O)CN1C(=O)S/C(=C\c2cn(CC(=O)Nc3ccc4c(c3)OCO4)c3ccccc23)C1=O | 7
O=C(Nc1ccc(-c2nc3cc(NC(=O)c4ccc(Cl)cc4)ccc3o2)cc1)c1ccc(Cl)cc1 | -2
CC(C)(C)c1ccc(S(=O)(=O)Nc2ccc(Cl)cc2Cl)cc1 | -2
Fc1cccc(C2Nc3cccc4cccc(c34)N2)c1 | -5
Cc1ccc(-c2[nH]nc3c2C(c2ccc4c(c2)OCO4)C(C#N)C(=N)O3)cc1 (centres undefined) | 1
O=C1C2ON(c3ccc(Cl)cc3)C(c3cccs3)C2C(=O)N1c1cccc(C(F)(F)F)c1 (centres undefined) | 9
COc1cc(NC(C)=O)c(-c2c(NC(C)=O)cc(OC)c(OC)c2OC)c(OC)c1OC | 5
CCSc1nnc2c(n1)OC(c1ccc(SC)cc1)Nc1ccccc1-2 (centres undefined) | 5
Cn1c(=O)c(C#N)cn(Nc2ccccc2)c1=O | 1
Cc1cc([N+](=O)[O-])ccc1NC(=O)CSc1nnc(Cc2ccccc2)n1C | -1
COC(=O)c1ccc(C(=O)Nc2ccc(-c3nc4cc(NC(=O)c5ccc(C(=O)OC)cc5)ccc4o3)cc2)cc1 | 13
CCN=C1CC=C(Br)C=C(C(=O)/C=C/c2ccc(F)cc2)C1=O | 27*
SMILES | ROC1-CUL1 inh
Cc1c(C=C2C(=O)NC(=S)NC2=O)c2ccccc2n1CC(=O)NCc1ccco1 | 62*
COc1ccc(NC(=O)C2C3C=CC(C4CC34)C2C(=O)O)c(OC)c1 (centres undefined) | 7
Cc1ccc(NCc2ccc3n2C/C(=C2/CCn4c(CNc5ccc(C)cc5)ccc42)C3=O)cc1 | 7
CCN=C1CC=CC=C(C(=O)/C=C/c2ccc3c(c2)OCO3)C1=O | 4
Cc1cc(/C=C2/C(=O)NC(=S)N(c3ccc(Br)cc3)C2=O)c(C)n1-c1ccccc1 | 8
CC(NC(=O)c1ccc(Br)cc1Br)c1ccccc1 (centres undefined) | 14
COc1cc(C2C3=C(CC(C)(C)CC3=O)N(Nc3ccccc3)C(=N)C2C#N)ccc1OCc1ccccc1 (centres undefined) | -5
CN1C(=O)C(=C/C=C/c2ccco2)C(=O)N(C)C1=S | 45*
Cc1sc2ncnc(SC(c3ccccc3)c3ccccc3)c2c1C | 8
Cc1ccc(NC(=O)c2ccc(Cl)cc2Cl)c(S(=O)(=O)O)c1 | 96*
CC(=O)c1coc2c1C(=O)c1ccccc1C2=O | 34*
Cc1cc(Br)cc(C)c1NC(=O)CN1CCOCC1 | 0
Cn1/c(=N/N=c2cccccc2)sc2ccccc21 | -5
O=C(CC(c1ccccc1)C1C(=O)N(c2ccccc2)C(=S)N(c2ccccc2)C1=O)c1ccccc1 (centres undefined) | 4
O=C(CSc1ncccc1C(=O)O)c1ccc(O)c(O)c1 | 31*
CC1(C)C2CCC1(CS(=O)(=O)N1CCN(c3cccc(C(F)(F)F)c3)CC1)C(=O)C2 (centres undefined) | -3
O=C(O)c1cccc(-n2cccc2/C=C2\SC(=O)N(Cc3ccccc3F)C2=O)c1 | 8
CC(C)C(C(=O)Nc1cc(C(F)(F)F)ccc1Cl)N1C(=O)c2ccccc2C1=O (centres undefined) | 6
CCOc1ccccc1N1CCN(C(=O)/C=C/c2ccc(Br)cc2)CC1 | -8
CC(C)(C)c1c(N)cccc1[N+](=O)[O-] | 1
Cc1oc2nc3c(c(=O)n(CCC(C)C)c(=O)n3C)n2c1C | -1
CCc1c(C)sc(NC(=O)C2C3C=CC(CC3)C2C(=O)O)c1C(=O)OC (centres undefined) | -4
